Potency and activity (max response) data for 40 molecules are collected here from PubChem BioAssay (NCATS).

Where “and” joins values, the source holds several entries; their conditions need not be identical. Identical values can stand only once. Results filed as inconclusive are left out. Calls of active or inactive are those of the source. Calls come from the whole dose curve; as a rule, active = well fitted cell-killing curve with a large enough effect; inconclusive = small, poorly fitted or top-dose-only effect; inactive = flat fitted curve, though single readings scatter.
% is set by controls: 0 for no effect and ±100 for the full control effect.

The nature of the experiment: Cellular viability qHTS for adrenocortical cancer (ACC) cell line SW-13 (AID 1963989).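 For activity (max response): cells grown in serum-free medium with ITS supplement.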 Note: nearly all actives have a fitted effect of over 65% in size. The following applies: SW-13 ACC cells viability, CellTiter-Glo, 48 h; activity (max response): active compounds read low. The text has this: PI: Naris Nilubol, MD Surgical Oncology Program, National Cancer Institute (NCI) National Institute of Health (NIH), Bethesda, Maryland Adrenocortical cancer (ACC) is a rare malignancy with poor survival outcomes and few treatment options. Currently, mitotane is the only FDA-approved therapy for ACC. Although adjuvant radiation therapy is rarely utilized, it has the potential to improve survival in select cases. Through a quantitative high-throughput drug screen (qHTS), we identified auranofin (AF), a thioredoxin reductase (TXNRD) inhibitor, as a promising candidate drug. This study aims to evaluate whether AF can enhance the efficacy of radiation therapy in the treatment of ACC. Two human ACC cell lines, SW-13 and NCI-H295R, were screened using the National Center for Advancing Translational Sciences (NCATS) Pharmaceutical Collection (NPC) and the Mechanism Interrogation PlatE (MIPE) library (~4,991 compounds). CellTiter-Glo (Cat # G7570, Promega, Madison, WI) was utilized to measure cell viability. Described herein are the results of the corresponding viability assay.
PROTOCOL TABLE (as described by Inglese J, Shamu CE and Guy RK. 2007) SEQUENCE No. (e.g., 1, 2, 3, etc.); […] (e.g., Cells, Incubation, Reagent, etc.); VALUE; DESCRIPTION. 1; Cells; 5 uL; white, solid-bottom, 1536-well tissue-culture treated plates. 2; Time; overnight culture at 37C with 5% CO2. 3; Compounds and control; 23 nL; Kalypsis pin tool (Wako USA) equipped with a 1536-well pin head to transfer to the assay plates. 4; Time; 48 hours; 37C with 5% CO2. 5; Reagent; 4 uL; CellTiter-Glo luminescent substrate mix. 6; Time; 20 min at room temperature. 7; Detection; Luminescence; ViewLux plate reader NOTES (numbers refer to Sequence numbers above) 1. SW13 cells were harvested from a T175 flask and resuspended in ITS-supplemented DMEM serum-free medium at a concentration of 300 000 cells/mL. Then 5 uL of resuspended cells were dispensed into each well of white, solid-bottom, 1536-well tissue-culture-treated plates using a multidrop combi dispenser. The plates were covered with stainless steel gasket lids. 2-3. The plates were cultured overnight at 37C with 5% CO2. Twenty-three nL of compounds (eight selected concentrations from the NPC / MIPE) or positive control (10 mM stock of bortezomib) in DMSO was transferred to each well of the assay plate using a pin tool (Kalypsys, San Diego, CA, USA). The final concentration of the compounds in the 5 uL assay volume ranged from 0.5 nM to 46 uM. 4-6. After 48 hours of incubation at 37C and 5% CO2, 4 uL of CellTilter-Glo luminescent substrate mix (Promega, Madison, WI, USA) was added to each well. Then the plates were incubated for 20 minutes at room temperature. 7. After incubation, luminescence was measured using a ViewLux plate reader (PerkinElmer, Waltham, MA, USA) with a clear filter was used to measure the number of metabolically competent cells. To determine compound activity in the qHTS assay, the titration-response data for each sample was plotted and modeled by a four-parameter logistic fit yielding IC50 and efficacy (maximal response) values. […] REFERENCES: Inglese J, Shamu CE and Guy RK, Reporting data from high throughput screening of small molecule libraries, Nature Chemical Biology, 2007, 3(8): 438-441. doi.org/10.1038/nchembio0807-438.
Background: Quantitative high-throughput screening tests each substance at several concentrations.
On to `COc1ccc(CNc2nc(N(CCO)CCO)nc3c2ncn3C(C)C)cc1`, for which the Potency was 8.91 µM (active).
On the same count and under the same terms, the value for `COc1ccc(S(=O)(=O)N(CCO)c2ccccc2CN(C)C/C=C/c2ccc(Cl)cc2)cc1` was 10 µM (active).
As for `CN(C)C(=O)COC(=O)Cc1ccc(OC(=O)c2ccc(N=C(N)N)cc2)cc1`, the activity (max response) was 3.47% (inactive) and -2% (inactive).
For `Cc1cc(C)cc(OCC2CNC(=O)O2)c1` (stereo not given), the activity (max response) was 4.02% (inactive).
The same measure, in the same setting: the value for `CCn1cc(C(=O)O)c(=O)c2cc(F)c(N3CCNCC3)cc21` was -6.7% (inactive) and -21.8% (inactive).
As for `Cc1cc(C2CCCCC2)n(O)c(=O)c1`, the Potency is 1.3 µM (active) and 25.1 µM (active).
As to `CC[C@H](CC[C@@H](C)[C@H]1CC[C@H]2[C@@H]3CC=C4C[C@@H](O)CC[C@]4(C)[C@H]3CC[C@]12C)C(C)C`, the activity (max response) was -11% (inactive).
Same read-out and setting: to `CC(CN(C)C)C(C)(O)Cc1ccc(Cl)cc1` (stereo not given) belongs 6.59% (inactive); to `Cc1cccc(C)c1NC(=O)c1ccccc1C(=O)O`, 8.06% (inactive).
Same read-out and setting: the value for `COc1cc2c(cc1OC)C1CC(=O)C(CC(C)C)CN1CC2` (stereo not given) was -1.87% (inactive); that for `O=C(Cn1ccnc1[N+](=O)[O-])NCCO` was 10.4% (inactive).
Regarding `C[C@H]1CNC(=O)c2cnn3ccc(nc23)N[C@H](C)c2cc(F)ccc2O1`, the Potency is 8.91 µM (active).
Consider `CC(C)(C)c1nnc(NS(=O)(=O)c2ccc(N)cc2)s1`, for which the activity (max response) is -5.75% (inactive).
Still for that read-out and setting: to `O=C(O)c1cc(=O)c2c(OCC(O)COc3cccc4oc(C(=O)O)cc(=O)c34)cccc2o1` belongs 10.3% (inactive) and -0.0262% (inactive).
Regarding `Cc1cc(=O)c2c(O)c3c(O)cc(=O)c4c3c3c(cc(O)c1c23)C(C)(C)C=4O`, the Potency is 1.78 µM (active).
As to `Cn1c(Nc2ccc(C(F)(F)F)cc2)nc2cc(Oc3ccnc(-c4ncc(C(F)(F)F)[nH]4)c3)ccc21`, the activity (max response) is -8.43% (inactive).
With `C[C@]12CC[C@@H]3c4ccc(O)cc4CC[C@H]3[C@@H]1CCC2=O`, the activity (max response) is -14.1% (inactive).
Same read-out and setting: the value for `CCCCC(F)(F)[C@@]1(O)CC[C@H]2[C@H](CC(=O)[C@@H]2CCCCCCC(=O)O)O1` was 8.13% (inactive).
In the case of `Cc1c(CN2CCC(Nc3ncnc4sc(CC(F)(F)F)cc34)CC2)ccc2c1cc(C#N)n2Cc1cn[nH]c1`, the Potency is 4.47 µM (active).
As for `CC#Cc1cncc(-c2ccc3c(c2)[C@@]2(N=C(C)C(N)=N2)C2(CCC(OC)CC2)C3)c1` (stereo not given in full), the activity (max response) was -4.31% (inactive).
With `N#Cc1ccnc(N2C(=O)CC[C@H]2C(=O)N(c2cncc(F)c2)[C@H](C(=O)NC2CC(F)(F)C2)c2ccccc2Cl)c1`, the activity (max response) was 6.3% (inactive).
For the molecule `CO[C@@H]1[C@@H](OC)[C@H](C)[C@@](O)(CC(=O)O)O[C@H]1[C@H](C)[C@H]1O[C@@]2(CC[C@@](C)([C@H]3CC[C@@](C)([C@@H]4O[C@@H]([C@H]5O[C@](C)(O)[C@H](C)C[C@@H]5C)C[C@@H]4OC4C[C@H](OC)[C@@H](OC)[C@H](C)O4)O3)O2)C[C@H](O)[C@H]1C` (stereo not given in full), the Potency was 1.46 µM (active).
As to `FC1(F)C(F)(F)C(F)(F)C2(F)C(F)(F)C(F)(F)C(F)(F)C(F)(F)C2(F)C1(F)F` (stereo not given), the activity (max response) is 5.48% (inactive).
Still for that read-out and setting: the value for `CC(C)COC(=O)c1ccc(N)cc1` was 4.68% (inactive); that for `O=C(CCCl)NCc1ccccc1` was 9.65% (inactive).
With `CC(=O)Nc1cccc(O)c1`, the activity (max response) was -1.77% (inactive).
Same read-out and setting: to `O=C(O)C(O)Cc1ccc(O)c(O)c1` (stereo not given) belongs -1.27% (inactive); to `Nc1ccn([C@@H]2CS[C@H](CO)O2)c(=O)n1`, 7.41% (inactive).
Still for that read-out and setting: the value for `CC(C)C(C)(C)C(C)(C)C(C)(C)S` was 7.64% (inactive).
Still for that read-out and setting: to `O=S(=O)(O)CCSSCCS(=O)(=O)O` belongs 0.678% (inactive); to `Oc1ccccc1C=NCc1ccccc1`, 6.8% (inactive); to `Cc1cnc(-c2cnc(NCCNc3ccc(C#N)cn3)nc2-c2ccc(Cl)cc2Cl)[nH]1`, 4.03% (inactive).
For the molecule `CC/C=C(\C(=O)N[C@@H]1C(=O)N2C(C(=O)OCOC(=O)C(C)(C)C)=C(COC(N)=O)CS[C@H]12)c1csc(N)n1`, the activity (max response) is 13.8% (inactive).
The same measure, in the same setting: to `COc1ccc(Oc2cc(NCCC(F)(F)F)c3ncc(-c4ccc(C(=O)NC5CC5)c(C)c4)n3n2)c(F)c1F` belongs -17.7% (inactive).
For `O=C(Nc1cccc(C(F)(F)F)c1)Nc1cc(S(=O)(=O)NC2CC2)ccc1-c1ccsc1`, the Potency was 28.2 µM (active).
Consider `C/C=C/CC(C)C(O)C1C(=O)NC(CC)C(=O)N(C)CC(=O)N(C)C(CC(C)C)C(=O)NC(C(C)C)C(=O)N(C)C(CC(C)C)C(=O)NC(C)C(=O)NC(C)C(=O)N(C)C(CC(C)C)C(=O)N(C)C(CC(C)C)C(=O)N(C)C(C(C)C)C(=O)N1C` (stereo not given), for which the activity (max response) was -11.5% (inactive).
In the case of `CCc1nnc(NS(=O)(=O)c2ccc(N)cc2)s1`, the activity (max response) is 4.19% (inactive).
On to `CNC1CCC(N(Cc2cccc(-c3ccncc3)c2)C(=O)c2sc3c(F)ccc(F)c3c2Cl)CC1` (stereo not given), for which the Potency is 10 µM (active).
With `Cc1cc2c(s1)Nc1ccccc1N=C2N1CCN(C)CC1`, the activity (max response) is -7.86% (inactive).
The same measure, in the same setting: to `COC(=O)C1=C(C)NC(c2ncc(F)cc2F)=N[C@H]1c1ccc(F)cc1Cl` belongs -9.49% (inactive).
